Laboratory results taken from PubChem BioAssay (NCATS).
Inconclusive results are not listed. Calls of active or inactive are those of the source. Calls come from the whole dose curve; as a rule, active = well fitted inhibition curve with a large enough effect; inconclusive = small, poorly fitted or top-dose-only effect; inactive = flat fitted curve, though single readings scatter.

Key:
[1] = target: Glutathione peroxidase 1 (Homo sapiens) (UniProt P07203); experiment: Primary qHTS Assay for Inhibitors of Recombinant Selenoprotein Glutathione Peroxidase 1 (GPX1) (AID 1845191); note: nearly all actives have a fitted effect of over 65% in size; for activity, negative = inhibition: % is set by controls: 0 for no effect and ±100 for the full control effect
Sequence of Glutathione peroxidase 1 (Homo sapiens) (P07203 whole entry, looked up): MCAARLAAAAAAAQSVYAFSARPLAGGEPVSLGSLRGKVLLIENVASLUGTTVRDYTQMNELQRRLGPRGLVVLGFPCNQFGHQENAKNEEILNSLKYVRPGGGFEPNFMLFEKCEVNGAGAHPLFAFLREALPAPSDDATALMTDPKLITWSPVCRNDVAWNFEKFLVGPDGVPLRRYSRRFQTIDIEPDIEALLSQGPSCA
In short: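 GPX1 10 nM, GR 100 nM, GSH 1 mM, NADPH 0.5 mM, CHP 0.5 mM (final). 30-min cpd preincubation, RT. Ex340/Em450 read t=0, t=15 min.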

[2] = target: Phospholipid hydroperoxide glutathione peroxidase GPX4 (Homo sapiens) (UniProt P36969); experiment: Primary qHTS Assay for Inhibitors of Recombinant Selenoprotein Glutathione Peroxidase 4 (GPX4) (AID 1845192); note: nearly all actives have a fitted effect of over 65% in size
Sequence of Phospholipid hydroperoxide glutathione peroxidase GPX4 (Homo sapiens) (P36969 whole entry, looked up): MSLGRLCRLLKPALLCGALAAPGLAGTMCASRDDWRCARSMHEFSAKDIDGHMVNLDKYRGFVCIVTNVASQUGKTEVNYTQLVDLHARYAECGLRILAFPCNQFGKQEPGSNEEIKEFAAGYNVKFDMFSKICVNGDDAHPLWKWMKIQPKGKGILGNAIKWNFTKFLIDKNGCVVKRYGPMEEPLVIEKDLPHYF
In short: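 qHTS, GR-coupled: GPX4 200 nM + cpd 30 min RT → GSH 1 mM, NADPH 0.5 mM, GR 100 nM → CHP 0.5 mM start; fluor 340/450 at t0 and t15 min; no-enzyme wells as control.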

[3] = qHTS profiling for inhibitors of Plasmodium falciparum proliferation (AID 504749);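 note: 0% = DMSO vehicle and full inhibition = artemisinin control; nearly all actives have a fitted effect of over 60% in size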; details: P. falciparum in erythrocytes, SYBR Green DNA, 72 h, at 28.7 µM (top of the series)
In short: (§1)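 Fluorescence of SYBR Green-bound parasite DNA, read at 485/535 nm, served as the growth measure. Infected erythrocytes were cultured with compound 72 h; artemisinin (0.29 uM) and DMSO wells defined the normalization range.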

3D7 = experiment: as above; details: P. falciparum in erythrocytes, SYBR Green DNA, 72 h; series mostly up to 28.7 µM
In short: as §1

7G8 = experiment: as above; details: P. falciparum in erythrocytes, SYBR Green DNA, 72 h; series mostly up to 28.7 µM
In short: as §1

CCCCCCCCCCCCCC(=O)OCC(COP(=O)([O-])OCC[N+](C)(C)C)OC(=O)CCCCCCCCCCCCC (configuration not stated)
inactive: Potency [1] | Potency [2] | activity, negative = inhibition ([3]; parasite line A) 4.09% | activity, negative = inhibition ([3]; parasite line B) -2.15% | Potency (3D7) | Potency (7G8)

OCCCNc1ccccc1
inactive: Potency [1] | Potency [2] | activity, negative = inhibition ([3]; parasite line A) 8.17% | activity, negative = inhibition ([3]; parasite line B) 6.74% | Potency (3D7) | Potency (7G8)

CCCc1ccc(C(=O)O)cc1
inactive: Potency [1] | Potency [2] | activity, negative = inhibition ([3]; parasite line A) -2.85% | activity, negative = inhibition ([3]; parasite line B) -4.82% | Potency (3D7) | Potency (7G8)

C/C=C/C=C/C(=O)O
inactive: Potency [1] | Potency [2] | activity, negative = inhibition ([3]; parasite line A) -0.87% | activity, negative = inhibition ([3]; parasite line B) -21% | Potency (3D7) | Potency (7G8)

Cc1nc(NS(=O)(=O)c2ccc(N)cc2)nc(C)c1Br
inactive: Potency [1] | Potency [2] | activity, negative = inhibition ([3]; parasite line A) 7.52% | activity, negative = inhibition ([3]; parasite line B) -0.222% | Potency (3D7) | Potency (7G8)

FC(F)OC(Cl)C(F)(F)F (configuration not stated)
inactive: Potency [1] | Potency [2] | activity, negative = inhibition ([3]; parasite line A) 2.2% | activity, negative = inhibition ([3]; parasite line B) 13% | Potency (3D7) | Potency (7G8)

COc1ccc(-c2noc(CC(=O)O)c2-c2ccc(OC)cc2)cc1
inactive: Potency [1] | Potency [2] | activity, negative = inhibition ([3]; parasite line A) 5.47% | activity, negative = inhibition ([3]; parasite line B) 9.58% | Potency (3D7) | Potency (7G8)

OCCOCCOCCO
inactive: Potency [1] | Potency [2] | activity, negative = inhibition ([3]; parasite line A) 16.8% | activity, negative = inhibition ([3]; parasite line B) 11.6% | Potency (3D7) | Potency (7G8)

CC(C)[C@H](N)C(=O)OCC(CO)OCn1cnc2c(=O)[nH]c(N)nc21 (some centres not stated)
inactive: Potency [1] | Potency [2] | activity, negative = inhibition ([3]; parasite line A) 14.7% | activity, negative = inhibition ([3]; parasite line B) 6.07% | Potency (3D7) | Potency (7G8)

CNC(=O)OCc1cccc(COC(=O)NC)n1
inactive: Potency [1] | Potency [2] | activity, negative = inhibition ([3]; parasite line A) 3.63% | activity, negative = inhibition ([3]; parasite line B) 1.01% | Potency (3D7) | Potency (7G8)

FC(F)(F)C(F)(F)C(F)(F)C(F)(F)C(F)(F)F
inactive: Potency [1] | Potency [2] | activity, negative = inhibition ([3]; parasite line A) 11% | activity, negative = inhibition ([3]; parasite line B) 17.9% | Potency (3D7) | Potency (7G8)

Oc1cc(O)cc(O)c1
inactive: Potency [1] | Potency [2] | activity, negative = inhibition ([3]; parasite line A) 0.686% | activity, negative = inhibition ([3]; parasite line B) -2.93% | Potency (3D7) | Potency (7G8)
